In all, about 39,000 compounds went through this assay and about 3,300 (8.5%) were called active. Only a selection was taken, and actives are over-represented in it overall.
test system: HepG2; assay: cytotoxicity call (relative viability < 0.9); settings: 10 µM

**Q.** `COc1ccccc1NC(=O)N(C)C[C@H]1Oc2ncc(C#CCN(C)C)cc2C(=O)N([C@H](C)CO)C[C@@H]1C` was tested. Which cytotoxicity call did it give?
**A.** The cytotoxicity call was “inactive”.

**Q.** Which cytotoxicity call does the source give for `C[C@H]1CN([C@@H](C)CO)C(=O)Cc2cc(NS(=O)(=O)c3ccccc3)ccc2O[C@H]1CN(C)S(=O)(=O)c1cn(C)cn1` here?
**A.** Its cytotoxicity call is “inactive”.

**Q.** Which cytotoxicity call does the source give for `CCOC(=O)CCCCCC(=O)Nc1ccc2c(c1)C(=O)N([C@@H](C)CO)C[C@H](C)[C@H](CN(C)S(C)(=O)=O)O2` here?
**A.** The cytotoxicity call was “inactive”.

**Q.** Which cytotoxicity call does the source give for `CC(C)N1C[C@@H](C)[C@H](CN(C)Cc2ccc(Oc3ccccc3)cc2)Oc2c(C(=O)Nc3ccncc3)cccc2C1=O` here?
**A.** Its cytotoxicity call is “inactive”.

**Q.** With `C[C@@H]1CCCCO[C@@H](CN(C)CC2CC2)[C@H](C)CN([C@H](C)CO)C(=O)c2cc(NC(=O)Nc3ccc4c(c3)OCO4)ccc2O1` as the compound, how does the cytotoxicity call read?
**A.** The cytotoxicity call was “inactive”.

**Q.** For `C[C@@H]1CN([C@@H](C)CO)C(=O)c2cccc(NC(=O)Nc3ccc(C(F)(F)F)cc3)c2O[C@@H]1CN(C)C(=O)Nc1cccc2ccccc12`, which cytotoxicity call is on record?
**A.** Its cytotoxicity call is “active”.

**Q.** `CN1C(=O)c2cc(NC(=O)c3ccc(C(F)(F)F)cc3)ccc2OC[C@@H]2O[C@@H](CC(=O)NC3Cc4ccccc4C3)CC[C@@H]21` was tested. Which cytotoxicity call did it give?
**A.** The cytotoxicity call was “active”.

**Q.** With `Cc1noc(C)c1NC(=O)N(C)C[C@H]1Oc2ccc(NC(=O)C3CC3)cc2C(=O)N([C@H](C)CO)C[C@@H]1C` as the compound, how does the cytotoxicity call read?
**A.** Its cytotoxicity call is “inactive”.

**Q.** With `C[C@H](CO)N1C[C@H](C)[C@H](CN(C)CC2CCCCC2)Oc2ccc(NC(=O)Nc3cccc4ccccc34)cc2CC1=O` as the compound, how does the cytotoxicity call read?
**A.** The cytotoxicity call was “inactive”.

**Q.** Which cytotoxicity call does the source give for `C[C@@H]1CN([C@H](C)CO)C(=O)Cc2cc(NC(=O)Nc3ccccc3)ccc2O[C@@H]1CN(C)Cc1ccc(Oc2ccccc2)cc1` here?
**A.** Its cytotoxicity call is “active”.

**Q.** How did the cytotoxicity call turn out when `C[C@H]1CN([C@@H](C)CO)C(=O)Cc2cc(NS(=O)(=O)c3ccc(F)cc3)ccc2O[C@@H]1CN(C)S(=O)(=O)c1ccccc1` was run?
**A.** The cytotoxicity call was “inactive”.

**Q.** `C[C@@H]1CCCCO[C@H](CN(C)C(=O)NC2CCCCC2)[C@H](C)CN([C@@H](C)CO)C(=O)c2cc(NC(=O)C3CCCCC3)ccc2O1` was tested. Which cytotoxicity call did it give?
**A.** The cytotoxicity call was “inactive”.

**Q.** With `COc1ccc([Si](C)(C)[C@H]2[C@H](CC(=O)N3CCC[C@H]3CO)O[C@@]3(C(=O)N(Cc4cccc(N5C(=O)c6cccc7cccc5c67)c4)c4ccccc43)[C@@H]2C)cc1` as the compound, how does the cytotoxicity call read?
**A.** Its cytotoxicity call is “inactive”.

**Q.** `C[C@@H]1CCCCO[C@H](CN(C)S(=O)(=O)c2ccc(F)cc2)[C@H](C)CN([C@@H](C)CO)C(=O)c2cc(NC(=O)Nc3ccc(C(F)(F)F)cc3)ccc2O1` was tested. Which cytotoxicity call did it give?
**A.** Its cytotoxicity call is “active”.

**Q.** How did the cytotoxicity call turn out when `COCC#Cc1ccc2c(c1)O[C@@H](CN(C)C(=O)c1ccccc1F)[C@H](C)CN([C@@H](C)CO)S2(=O)=O` was run?
**A.** The cytotoxicity call was “inactive”.

**Q.** With `C[C@@H]1CN([C@H](C)CO)C(=O)c2cccc(NC(=O)Nc3cccc4ccccc34)c2O[C@@H]1CN(C)Cc1ccc(Oc2ccccc2)cc1` as the compound, how does the cytotoxicity call read?
**A.** The cytotoxicity call was “inactive”.

**Q.** `C[C@H]1CNC(=CC(=O)c2ccccc2)C(=O)N1` was tested. Which cytotoxicity call did it give?
**A.** Its cytotoxicity call is “inactive”.

**Q.** How did the cytotoxicity call turn out when `C[C@H](CO)N1C[C@H](C)[C@@H](CN(C)Cc2ccc(C(=O)O)cc2)Oc2c(NC(=O)C3CC3)cccc2C1=O` was run?
**A.** The cytotoxicity call was “inactive”.

From the antibiotic and cytotoxicity screens of Wong et al. (2023)
